According to PubChem BioAssay (NCATS):
Inconclusive results are not listed. Where a call stands in place of a potency, no number is given. Activity calls are given as the source filed them. Calls come from the whole dose curve; as a rule, active = well fitted inhibition curve with a large enough effect; inconclusive = small, poorly fitted or top-dose-only effect; inactive = flat fitted curve, though single readings scatter.

Legend:
[1] = target: Glutathione peroxidase 1 (Homo sapiens) (UniProt P07203); test: Primary qHTS Assay for Inhibitors of Recombinant Selenoprotein Glutathione Peroxidase 1 (GPX1) (AID 1845191)
Method in brief: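 GPX1 10 nM, GR 100 nM, GSH 1 mM, NADPH 0.5 mM, CHP 0.5 mM (final). 30-min cpd preincubation, RT. Ex340/Em450 read t=0, t=15 min.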

[2] = target: Phospholipid hydroperoxide glutathione peroxidase GPX4 (Homo sapiens) (UniProt P36969); test: Primary qHTS Assay for Inhibitors of Recombinant Selenoprotein Glutathione Peroxidase 4 (GPX4) (AID 1845192); note: potency is the fitted concentration of half-maximal effect
Method in brief: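 qHTS, GR-coupled: GPX4 200 nM + cpd 30 min RT → GSH 1 mM, NADPH 0.5 mM, GR 100 nM → CHP 0.5 mM start; fluor 340/450 at t0 and t15 min; no-enzyme wells as control.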
Note: nearly all actives have a fitted effect of over 65% in size.

Glutathione peroxidase 1 (Homo sapiens), sequence (P07203 whole entry, looked up): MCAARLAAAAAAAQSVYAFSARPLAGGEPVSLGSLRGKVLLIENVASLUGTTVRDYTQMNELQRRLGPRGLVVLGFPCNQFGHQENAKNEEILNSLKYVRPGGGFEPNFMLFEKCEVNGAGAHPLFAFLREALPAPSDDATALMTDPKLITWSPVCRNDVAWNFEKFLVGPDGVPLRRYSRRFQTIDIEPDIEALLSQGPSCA
Phospholipid hydroperoxide glutathione peroxidase GPX4 (Homo sapiens), sequence (P36969 whole entry, looked up): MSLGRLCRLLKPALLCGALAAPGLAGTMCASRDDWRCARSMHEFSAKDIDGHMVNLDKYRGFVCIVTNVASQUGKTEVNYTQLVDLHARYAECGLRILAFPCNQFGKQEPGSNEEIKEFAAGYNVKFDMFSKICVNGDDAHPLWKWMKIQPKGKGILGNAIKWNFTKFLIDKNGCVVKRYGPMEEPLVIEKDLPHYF

CCN(CC)C(=O)N[C@H]1C[C@@H]2c3cccc4[nH]cc(c34)C[C@H]2N(C)C1
Potency [1]: inactive | Potency [2]: inactive

CCC1(C)CC(=O)NC(=O)C1
Potency [2]: inactive

CC1=CC2/C=C(\C)CCC(O)C3OC(C)(C)OC3CC(=O)OC23C(=O)NC(CC(C)C)C3C1C (centres undefined)
Potency [2]: inactive

Cc1cccc(NC(=O)N[C@@H]2N=C(c3ccccc3)c3ccccc3N(C)C2=O)c1
Potency [2]: inactive

CC(N)Cc1ccc(O)cc1 (centres undefined)
Potency [1]: inactive | Potency [2]: inactive

FC(F)OC(F)(F)C(F)Cl (centres undefined)
Potency [1]: inactive | Potency [2]: inactive

OC1(c2ccc(Cl)cc2)c2ccccc2C2=NCCN21 (centres undefined)
Potency [1]: inactive | Potency [2]: inactive

C[C@@H]([C@H](O)c1ccccc1)N(C)C
Potency [1]: inactive | Potency [2]: inactive

C=CC[C@]1(O)CC[C@H]2[C@@H]3CCC4=CCCC[C@@H]4[C@H]3CC[C@@]21C
Potency [1]: inactive | Potency [2]: inactive

O=C(NCNC(=O)NC1C(=O)NC(=O)N1CO)NC1C(=O)NC(=O)N1CO (centres undefined)
Potency [2]: inactive

CC[C@H](C)[C@H]1O[C@]2(C=C[C@@H]1C)C[C@@H]1C[C@@H](C/C=C(\C)[C@@H](O[C@H]3C[C@H](OC)[C@@H](O[C@H]4C[C@H](OC)[C@@H](O)[C@H](C)O4)[C@H](C)O3)[C@@H](C)/C=C/C=C3\CO[C@@H]4[C@H](O)C(C)=C[C@@H](C(=O)O1)[C@]34O)O2
Potency [2]: 5.01 µM (active)

CCNC1(c2cccs2)CCCCC1=O (centres undefined)
Potency [1]: inactive | Potency [2]: inactive

C[C@]12CC[C@H]3[C@@H](CCC4=C(O)C(=O)CC[C@@H]43)[C@@H]1CC[C@@H]2OC(=O)CCC1CCCC1
Potency [1]: inactive | Potency [2]: 14.1 µM (active)

O=C(OCCN1CCCCC1)C(O)(c1ccccc1)c1ccccc1
Potency [1]: inactive | Potency [2]: inactive

C[C@]12CC[C@@H](O)C[C@H]1CC[C@@H]1[C@@H]2CC[C@]2(C)C(=O)CC[C@@H]12
Potency [1]: inactive | Potency [2]: inactive

O=C1C2CC=CCC2C(=O)N1SC(Cl)(Cl)Cl (centres undefined)
Potency [2]: 14.1 µM (active)

CC1CCC(C(C)C)C(OC(=O)c2ccccc2N)C1 (centres undefined)
Potency [2]: inactive

O=C(C[C@@H]1NCCC[C@H]1O)Cn1cnc2cc(Br)c(Cl)cc2c1=O
Potency [2]: 17.8 µM (active)

CCC1C(C)=NN=C(c2ccc(OC)c(OC)c2)c2cc(OC)c(OC)cc21 (centres undefined)
Potency [1]: inactive | Potency [2]: inactive

C=C(C)[C@H]1O[C@H]2CC[C@@]3(C)[C@@](O)(CC[C@H]4[C@@H]5OC(C)(C)[C@H]6C[C@@H]7C(=C)Cc8c(Cl)cc9[nH]c(c5c9c8[C@@]76O)[C@@]43C)[C@]23O[C@@H]3[C@H]1O
Potency [1]: inactive | Potency [2]: inactive

CC(C)(O)[C@H]1O[C@H]2CC[C@@]3(C)[C@@](O)(CC[C@H]4Cc5c([nH]c6ccccc56)[C@@]43C)C2=CC1=O
Potency [1]: inactive | Potency [2]: inactive

Cc1ccccc1-n1c(CF)nc2ccc(N)cc2c1=O
Potency [2]: 17.8 µM (active)

CN1[C@H]2CC[C@@H]1[C@@H](C(=O)O)[C@@H](OC(=O)c1ccccc1)C2
Potency [1]: inactive | Potency [2]: inactive

O=[N+]([O-])c1ccccc1
Potency [2]: inactive

O=C(O)C(Cl)(Cl)Cl
Potency [1]: inactive | Potency [2]: inactive

O=[N+]([O-])C(Br)(CO)CO
Potency [1]: inactive | Potency [2]: inactive

CCNCC(O)c1cccc(O)c1 (centres undefined)
Potency [1]: inactive | Potency [2]: inactive
